Consider eight compounds from PubChem BioAssay (NCI).

Compounds without any hit were thinned out: in the full panel of roughly 83,000, 20% have a hit.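 Treatment: one concentration, 48 hours, 96-well format. Scoring: percent growth, with anything below 10 considered active.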 Values without a mark were called inactive. Activity calls are given as the source filed them.

Among the test systems are NCI-H23 lung; NCI-H226 lung; NCI-H322M lung; HOP-62 NSCLC; NCI-H460 lung; HOP-92 NSCLC; NCI-H522 lung; A549/ATCC NSCLC; 786-0 renal; COLO 205 colon; DU-145 prostate; K-562 leukemia; MALME-3M melanoma; MDA-MB-231 breast; RXF 393 renal; SF-268 CNS; SF-295 CNS; SF-539 CNS; UACC-257 melanoma; M14 melanoma.
What all share (assay): NCI-60 one-dose screen, 48 h (100 = growth as untreated, 0 = no growth, -100 = all killed)
What all share (settings): 10 µM unless noted

As for `COc1cc2ncnc(Nc3cccc(Cl)c3F)c2cc1OC(=O)N1CCN(C)C[C@H]1C`, the growth was 92% in the experiment on NCI-H23 lung; 75.7% with NCI-H226 lung; 10.5% in the experiment on NCI-H322M lung; 61.8% in the experiment with HOP-62 NSCLC; 90.2% in the experiment on NCI-H460 lung; 51.9% with HOP-92 NSCLC. Also, the growth in the experiment on NCI-H522 lung is 16.2%; with A549/ATCC NSCLC it was 40.8%; in the experiment with 786-0 renal, 75.6%; with COLO 205 colon, 79.5%; with DU-145 prostate, 65%; in the experiment on K-562 leukemia, 60.9%. Besides, the growth is 106% with MALME-3M melanoma; 78.7% with MDA-MB-231 breast; 67.9% in the experiment with RXF 393 renal; 73.4% with SF-268 CNS; 83.7% in the experiment on SF-295 CNS; 84.1% in the experiment with SF-539 CNS. For the same compound, the growth in the experiment with UACC-257 melanoma was 68.8%; in the experiment with M14 melanoma, 84.9%.
Consider `C/C(=C(/c1ccc(Cl)cc1)c1ccc(OCCN2CCCCC2)cc1)c1ccccc1`, for which the growth is 76.3% in the experiment with NCI-H23 lung; 98.7% with NCI-H226 lung; 91.4% with NCI-H322M lung; 68.8% in the experiment with HOP-62 NSCLC; 74.4% with NCI-H460 lung; 83.6% with HOP-92 NSCLC. The growth in the experiment on NCI-H522 lung was 81.4%; with A549/ATCC NSCLC, 57.2%; with 786-0 renal it was 75.6%; with COLO 205 colon, 11.8%; with DU-145 prostate it was 97.6%; with K-562 leukemia it was 13.2%. For the same compound, the growth with MALME-3M melanoma was 76.9%; in the experiment with MDA-MB-231 breast, 80.2%; in the experiment on RXF 393 renal, 84.7%; with SF-268 CNS it was 90.5%; in the experiment on SF-295 CNS it was 83.8%; in the experiment on SF-539 CNS it was 69.6%. Moreover, the results for the growth in the experiment on UACC-257 melanoma and with M14 melanoma were 80.3% and 67.1%, respectively.
Consider `CCN1CCN(CCCN(C[C@H]2Cc3ccccc3CN2)[C@H]2CCCc3cccnc32)CC1`, for which the growth with NCI-H23 lung was 101%; with NCI-H226 lung it was 83.7%; with NCI-H322M lung, 79.7%; with HOP-62 NSCLC, 65.2%; in the experiment on NCI-H460 lung, 89.8%; in the experiment with HOP-92 NSCLC, 60.3%. The growth in the experiment on NCI-H522 lung is 89.3%; in the experiment on A549/ATCC NSCLC it was 90.9%; in the experiment on 786-0 renal, 83.3%; with COLO 205 colon, 97.2%; in the experiment with DU-145 prostate, 96.7%; in the experiment with K-562 leukemia it was 63.5%. In addition, the growth in the experiment with MALME-3M melanoma was 113%; with MDA-MB-231 breast it was 77.4%; in the experiment with RXF 393 renal, 93.8%; with SF-268 CNS, 75.9%; in the experiment on SF-295 CNS, 90.7%; with SF-539 CNS, 94.2%. Besides, the growth with UACC-257 melanoma was 80.4%; in the experiment with M14 melanoma, 87.3%.
For `O=c1sn(-c2cccc3ccccc23)c(=O)n1Cc1ccccc1`, the growth in the experiment on NCI-H23 lung is 100%; in the experiment on NCI-H226 lung, 96.8%; in the experiment with NCI-H322M lung, 102%; with HOP-62 NSCLC, 76.6%; with NCI-H460 lung, 101%; in the experiment on HOP-92 NSCLC, 89.3%. The growth in the experiment with NCI-H522 lung is 74.4%; in the experiment on A549/ATCC NSCLC, 70.7%; with 786-0 renal, 107%; with COLO 205 colon, 89.8%; in the experiment on DU-145 prostate it was 108%; in the experiment on K-562 leukemia, 9.59% (active). In addition, the growth was 96.5% with MALME-3M melanoma; 101% in the experiment with MDA-MB-231 breast; 99.3% in the experiment on RXF 393 renal; 105% in the experiment with SF-268 CNS; 105% in the experiment on SF-295 CNS; 114% with SF-539 CNS. In addition, the growth in the experiment on UACC-257 melanoma is 89.2%; in the experiment with M14 melanoma it was 89.8%.
`O=C1CCC(=O)CC1`: the growth is 103% with NCI-H23 lung; 101% in the experiment on NCI-H226 lung; 110% with NCI-H322M lung; 102% with HOP-62 NSCLC; 104% in the experiment on NCI-H460 lung; 87.4% with HOP-92 NSCLC. Moreover, the growth in the experiment with NCI-H522 lung was 91.2%; with A549/ATCC NSCLC, 91.4%; in the experiment with 786-0 renal, 104%; with COLO 205 colon, 115%; with DU-145 prostate, 110%; in the experiment with K-562 leukemia, 96.7%. The growth in the experiment on MALME-3M melanoma was 110%; with MDA-MB-231 breast, 105%; with RXF 393 renal, 113%; with SF-268 CNS, 98.8%; in the experiment on SF-295 CNS it was 101%; in the experiment on SF-539 CNS it was 95.3%. Also, the growth in the experiment on UACC-257 melanoma was 89.4%; in the experiment on M14 melanoma, 98.1%.
Regarding `O=C1C=CC2(NN=C(c3ccccc3)N2c2cccc(Cl)c2)c2cccc(O)c21` (stereo not given), the growth in the experiment on NCI-H23 lung is 26.3%; in the experiment with NCI-H226 lung, 85.6%; with NCI-H322M lung it was 95.1%; in the experiment on HOP-62 NSCLC, 37.9%; in the experiment with NCI-H460 lung it was 85.1%; in the experiment on HOP-92 NSCLC, 110%. Moreover, the growth in the experiment on NCI-H522 lung was 51.3%; in the experiment with A549/ATCC NSCLC, 33.2%; in the experiment with 786-0 renal, 107%; in the experiment on COLO 205 colon, 103%; in the experiment with DU-145 prostate, 95.9%; with K-562 leukemia it was 23%. Moreover, the growth with MALME-3M melanoma is 38.7%; in the experiment with MDA-MB-231 breast, 68.6%; in the experiment on RXF 393 renal, 118%; with SF-268 CNS, 72.4%; in the experiment on SF-295 CNS, 40.8%; in the experiment with SF-539 CNS, 33.9%. The growth in the experiment on UACC-257 melanoma is 30.8%; in the experiment with M14 melanoma, 53.2%.
For the compound `CNC(=O)c1cc(Oc2ccc3nc(NC(=O)Nc4ccc(Cl)c(C(F)(F)F)c4)sc3c2)ccn1`, the growth in the experiment on NCI-H23 lung was 16.5%; in the experiment on NCI-H226 lung, 20.6%; in the experiment with NCI-H322M lung, 23.7%; in the experiment on HOP-62 NSCLC it was -31.3% (active); with NCI-H460 lung it was 3.45% (active); with HOP-92 NSCLC, -27.6% (active). The growth in the experiment with NCI-H522 lung is 17.1%; in the experiment on A549/ATCC NSCLC, -25.1% (active); in the experiment with 786-0 renal it was -64.4% (active); in the experiment on COLO 205 colon, 23.8%; in the experiment with DU-145 prostate, 19.2%; in the experiment on K-562 leukemia it was 47.2%. For the same compound, the growth is -21.1% (active) with MALME-3M melanoma; 4.76% (active) in the experiment on MDA-MB-231 breast; -19.4% (active) in the experiment with RXF 393 renal; 21.9% in the experiment on SF-268 CNS; -10.9% (active) in the experiment on SF-295 CNS; -2.86% (active) in the experiment on SF-539 CNS. Further, the growth with UACC-257 melanoma is 61.4%; in the experiment on M14 melanoma, -10.4% (active).
Take `C=CCCCOC1[C@H](OCc2ccccc2)C(OCc2ccccc2)C(OC)O[C@@H]1CNC(=O)c1cccc(I)c1` (stereo not given in full): the growth was 44.2% in the experiment on NCI-H23 lung; 66.5% in the experiment with NCI-H226 lung; 70.3% with NCI-H322M lung; 77.7% in the experiment with HOP-62 NSCLC; -7.83% (active) in the experiment with NCI-H460 lung; 67.2% in the experiment with HOP-92 NSCLC. For the same compound, the growth is 42.1% with NCI-H522 lung; 27.2% in the experiment on A549/ATCC NSCLC; 39.5% in the experiment on 786-0 renal; 36.9% with COLO 205 colon; 49.7% in the experiment on DU-145 prostate; 52% with K-562 leukemia. Further, the growth was 80.4% with MALME-3M melanoma; 58% in the experiment on MDA-MB-231 breast; 38.1% in the experiment with RXF 393 renal; 31.3% with SF-268 CNS; 35% with SF-295 CNS; 31.8% in the experiment on SF-539 CNS. The growth in the experiment with UACC-257 melanoma was 36.8%; in the experiment with M14 melanoma, 47.1%.
